Compounds without any hit were thinned out: in the full panel of roughly 83,000, 20% have a hit.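 Treatment: one concentration, 48 hours, 96-well format. Scoring: percent growth, with anything below 10 considered active.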 Unmarked numbers belong to inactive results. Activity calls are given as the source filed them.

We go through eight molecules from PubChem BioAssay (NCI).

Test systems include SR leukemia; RPMI-8226 leukemia; OVCAR-8 ovarian; OVCAR-5 ovarian; OVCAR-4 ovarian; SK-OV-3 ovarian; IGROV1 ovarian; OVCAR-3 ovarian; HS 578T breast; NCI/ADR-RES ovarian; T-47D breast; BT-549 breast; MDA-MB-435 melanoma; SW-620 colon; MCF7 breast; HCT-116 colon; HCC-2998 colon; KM12 colon.
Common to all, as to experiment: NCI-60 one-dose screen, 48 h (100 = growth as untreated, 0 = no growth, -100 = all killed)
Holding throughout (conditions): 10 µM unless noted

`COc1cc2ncnc(Nc3ccc(F)c(Cl)c3)c2cc1OCC(=O)N1CCN(c2ccc(F)cc2)CC1`: the growth in the assay with SR leukemia was 79%; in the assay with RPMI-8226 leukemia, 98.8%; in the assay with OVCAR-8 ovarian it was 107%; in the assay on OVCAR-5 ovarian it was 60.6%; in the assay with OVCAR-4 ovarian, 82%; in the assay with SK-OV-3 ovarian it was 88.1%. The growth was 46.9% in the assay with IGROV1 ovarian; 83.4% in the assay with OVCAR-3 ovarian; 89.3% in the assay on HS 578T breast; 82.7% in the assay with NCI/ADR-RES ovarian; 75.2% in the assay on T-47D breast; 101% with BT-549 breast. The growth with MDA-MB-435 melanoma was 96.5%; in the assay with SW-620 colon it was 101%; in the assay on MCF7 breast it was 83.8%; in the assay with HCT-116 colon, 88.7%; in the assay with HCC-2998 colon it was 98.1%; in the assay on KM12 colon it was 100%.
For `COc1ccc(C2CC(c3ccc4c(c3)OCO4)=Nc3c(N)ncnc3N2)cc1` (centres undefined), the growth in the assay with SR leukemia is 86.4%; in the assay on RPMI-8226 leukemia, 55.7%; in the assay with OVCAR-8 ovarian, 103%; in the assay with OVCAR-5 ovarian, 82.9%; in the assay with OVCAR-4 ovarian, 102%; with SK-OV-3 ovarian, 103%. Also, the growth in the assay on IGROV1 ovarian was 104%; in the assay on OVCAR-3 ovarian, 151%; in the assay with HS 578T breast, 103%; in the assay on NCI/ADR-RES ovarian, 92.3%; in the assay on T-47D breast it was 84.9%; in the assay with BT-549 breast it was 118%. Besides, the growth in the assay on MDA-MB-435 melanoma was 105%; in the assay on SW-620 colon it was 95.9%; with MCF7 breast, 90.6%; with HCT-116 colon it was 98.5%; in the assay with HCC-2998 colon, 92.4%; in the assay on KM12 colon, 100%.
Regarding `O=C(/C=C/C12c3ccccc3C(c3ccccc31)C1C(=O)NC(=O)C12)c1ccccn1` (centres undefined), the growth was -8.33% (active) in the assay on SR leukemia; -27.6% (active) in the assay on RPMI-8226 leukemia; 1.98% (active) with OVCAR-8 ovarian; 21% with OVCAR-5 ovarian; 35.3% with OVCAR-4 ovarian; 5.83% (active) in the assay on SK-OV-3 ovarian. The growth is -12.3% (active) with IGROV1 ovarian; -8.72% (active) in the assay on OVCAR-3 ovarian; 40.1% in the assay on HS 578T breast; 11.3% in the assay on NCI/ADR-RES ovarian; 9.45% (active) with T-47D breast; 11% in the assay on BT-549 breast. Moreover, the growth with MDA-MB-435 melanoma was -23.7% (active); in the assay on SW-620 colon, -1.62% (active); in the assay on MCF7 breast it was 10.4%; in the assay on HCT-116 colon, -65% (active); in the assay on HCC-2998 colon, 16.5%; in the assay with KM12 colon, 1.06% (active).
On to `CCCC(O)Cn1ncc(C(=O)OCC)c1NC(=O)NCc1cccc(F)c1` (centres undefined), for which the growth was 80.1% in the assay with SR leukemia; 75.2% in the assay with RPMI-8226 leukemia; 94.8% in the assay with OVCAR-8 ovarian; 100% with OVCAR-5 ovarian; 87.2% with OVCAR-4 ovarian; 100% in the assay with SK-OV-3 ovarian. For the same molecule, the growth with IGROV1 ovarian was 97.2%; in the assay on OVCAR-3 ovarian, 99.7%; in the assay on HS 578T breast, 110%; in the assay with NCI/ADR-RES ovarian it was 95.5%; with T-47D breast, 88.2%; with BT-549 breast it was 78.5%. Further, the growth in the assay on MDA-MB-435 melanoma was 101%; with SW-620 colon, 107%; in the assay with MCF7 breast, 91.8%; with HCT-116 colon, 71.6%; in the assay with HCC-2998 colon, 90.6%; in the assay on KM12 colon, 105%.
As to `CCCCCCCCCCCCCCCCCCOc1ccccc1CC(=O)NCC[N+]1(C)CCOCC1`, the growth in the assay on SR leukemia was 18.2%; with RPMI-8226 leukemia it was -4.77% (active); with OVCAR-8 ovarian, 67.8%; with OVCAR-5 ovarian, 26.3%; in the assay with OVCAR-4 ovarian, 71.7%; with SK-OV-3 ovarian, 81.2%. For the same molecule, the growth in the assay on IGROV1 ovarian was -67.2% (active); with OVCAR-3 ovarian, 67.3%; in the assay with HS 578T breast, 67.4%; in the assay with NCI/ADR-RES ovarian, 103%; in the assay on T-47D breast it was 62.3%; in the assay on BT-549 breast, 39.8%. Also, the growth is 76% in the assay on MDA-MB-435 melanoma; 79.2% in the assay on SW-620 colon; 69% in the assay on MCF7 breast; 61.8% in the assay with HCT-116 colon; 31.1% with HCC-2998 colon; 5.07% (active) in the assay on KM12 colon.
In the case of `O=C(CSc1nc2ccc([N+](=O)[O-])cc2[nH]1)Nc1ccc(Br)cc1`, the growth in the assay with SR leukemia was 22.9%; in the assay with RPMI-8226 leukemia, 6.95% (active); in the assay with OVCAR-8 ovarian, 52.5%; in the assay on OVCAR-5 ovarian, 85.7%; in the assay on OVCAR-4 ovarian, 34.4%; in the assay on SK-OV-3 ovarian it was 44.7%. Also, the growth in the assay with IGROV1 ovarian is 63.8%; with OVCAR-3 ovarian, 39.3%; in the assay with HS 578T breast it was 78.7%; in the assay on NCI/ADR-RES ovarian, 59.3%; in the assay on T-47D breast it was 8.75% (active); in the assay on BT-549 breast, 50.4%. Further, the growth in the assay on MDA-MB-435 melanoma is 46.5%; with SW-620 colon, 74.5%; in the assay with MCF7 breast it was 64.5%; in the assay with HCT-116 colon, 28.2%; in the assay with HCC-2998 colon, 79.6%; in the assay with KM12 colon, 56.2%.
On to `CCn1cc(C(=O)N/N=C/c2ccc(Br)cc2)c(=O)c2cc(F)c(N3CCNC(C)C3)c(F)c21` (centres undefined), for which the growth in the assay with SR leukemia was 4.35% (active); with RPMI-8226 leukemia, -14.8% (active); in the assay on OVCAR-8 ovarian, 57.8%; with OVCAR-5 ovarian it was 94%; in the assay on OVCAR-4 ovarian it was 81.7%; with SK-OV-3 ovarian, 109%. Further, the growth with IGROV1 ovarian is 71.3%; with OVCAR-3 ovarian, 52.9%; in the assay with HS 578T breast, 73%; in the assay with NCI/ADR-RES ovarian, 83.3%; in the assay with T-47D breast, 64.1%; in the assay on BT-549 breast, 91.7%. Besides, the growth with MDA-MB-435 melanoma is 16.7%; in the assay with SW-620 colon, -74.1% (active); with MCF7 breast, -77.3% (active); in the assay with HCT-116 colon, 67.7%; with HCC-2998 colon it was 25.9%; in the assay on KM12 colon, 47.9%.
As for `COP(=O)(OC)c1nnn(-c2cccc([N+](=O)[O-])c2)c1C`, the growth in the assay with SR leukemia was 104%; in the assay with RPMI-8226 leukemia, 103%; in the assay with OVCAR-8 ovarian, 101%; in the assay on OVCAR-5 ovarian, 104%; in the assay with OVCAR-4 ovarian it was 103%; in the assay with SK-OV-3 ovarian, 123%. In addition, the growth with IGROV1 ovarian is 110%; in the assay on OVCAR-3 ovarian it was 111%; in the assay on HS 578T breast, 102%; in the assay on NCI/ADR-RES ovarian it was 103%; with T-47D breast it was 99.4%; with BT-549 breast it was 105%. In addition, the growth with MDA-MB-435 melanoma is 108%; with SW-620 colon, 100%; in the assay on MCF7 breast, 97.9%; in the assay with HCT-116 colon, 105%; with HCC-2998 colon, 110%; with KM12 colon, 105%.
